# Screening data (PubChem BioAssay)
# dFosB act-1 = activators of delta FosB homodimer, primary screen, biochemical, fluorescence polarization, TAMRA-CDK5 oligo, single point; Protein FosB (Mus musculus), P13346; AID 493131, 2011; purified delta FosB; percent of positive-control signal above neutral wells; activation, % at 25 µM; 340,000 compounds, 0.99% hits;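 active = mean activation above about 17%, with every replicate also reaching it, limit read from the data, passing the limit was not always enough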
# NCF1 inh = p47phox/p22phox peptide binding inhibitors, primary screen, biochemical, uHTS, NADPH oxidase regulatory subunit; fluorescence polarization, 2 h; inhibition, % at 24.7 µM; 220,000 compounds, 0.53% hits; AID 1274, 2008; Neutrophil cytosol factor 1 (Homo sapiens), P14598;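 active = inhibition above about 30%, limit read from the data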;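 note: 0% = p47phox with labelled peptide and 100% = labelled peptide alone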
# Target sequence (P14598 whole entry, looked up): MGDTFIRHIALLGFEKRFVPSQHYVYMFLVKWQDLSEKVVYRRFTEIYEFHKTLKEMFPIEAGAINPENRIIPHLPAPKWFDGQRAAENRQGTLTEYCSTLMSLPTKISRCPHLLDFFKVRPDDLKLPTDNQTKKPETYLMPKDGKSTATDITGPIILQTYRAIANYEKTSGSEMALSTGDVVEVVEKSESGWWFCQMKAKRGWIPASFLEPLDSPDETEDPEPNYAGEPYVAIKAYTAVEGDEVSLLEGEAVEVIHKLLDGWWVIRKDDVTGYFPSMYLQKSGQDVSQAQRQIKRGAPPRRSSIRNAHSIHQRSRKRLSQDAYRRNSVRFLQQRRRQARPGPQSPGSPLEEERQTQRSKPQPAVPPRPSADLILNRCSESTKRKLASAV
# HMGR II inh = inhibitors of E. faecalis class II HMGR, primary screen, biochemical, Enterococcus faecalis. HMG-CoA reductase (Enterococcus faecalis, mvaE). purified E. faecalis HMGR, NADPH absorbance 340 nm kinetic. inhibition, % at 10 µM. 190,000 compounds, 0.41% hits. AID 1066, 2008;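 active = inhibition above a set limit, the median over all tested compounds plus 3 SD, cut at about 9.5% in these data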;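 note: enzyme runs in reverse so mevalonate oxidation gives rising NADPH absorbance; 0% = complete reaction with DMSO and 100% = background rate lacking mevalonate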
# 14-3-3 Bad PPI = inhibitors of 14-3-3 zeta/Bad binding, primary screen, biochemical, TR-FRET, bovine 14-3-3 zeta. AID 781, 2007. 220,000 compounds, 0.71% hits. TR-FRET 14-3-3zeta/Dy647-pBad peptide displacement, 1 h. inhibition, % at 21.7 µM;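 active = inhibition above about 70%, limit read from the data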;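 note: 0% = full 14-3-3 plus peptide FRET controls and 100% = background without 14-3-3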
# Target sequence (P63103 whole entry, looked up): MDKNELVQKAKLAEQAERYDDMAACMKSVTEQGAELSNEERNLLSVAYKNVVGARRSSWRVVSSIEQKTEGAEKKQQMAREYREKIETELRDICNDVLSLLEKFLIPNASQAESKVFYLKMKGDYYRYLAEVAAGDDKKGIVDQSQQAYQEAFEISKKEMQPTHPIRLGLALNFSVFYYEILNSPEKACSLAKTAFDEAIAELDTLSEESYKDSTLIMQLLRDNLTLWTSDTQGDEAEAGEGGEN
# dFosB act-2 = activators of mouse delta FosB DNA binding, confirmation, biochemical, fluorescence polarization, TAMRA-CDK5 oligo, cherry-picked samples; shares compounds with dFosB act-1; purified delta FosB; normalised: neutral wells 0, positive control 100; AID 588690, 2011; activation, % at 24.9 µM; 2,400 tested, under 10 active;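 active = highest replicate activation at or above 34% and every replicate reaching that threshold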;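 note: higher polarization means more probe DNA bound by delta FosB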
# An asterisk follows results filed as active; ? = inconclusive; nt = no result given. Rows were chosen to be rich in hits. Some 1.9% of all compounds tested hit in one or more screens of this group.
SMILES,dFosB act-1,NCF1 inh,HMGR II inh,14-3-3 Bad PPI,dFosB act-2
CN(CC1CCOCC1)C(=O)CC1C(=O)NCCN1C/C=C/c1ccccc1 (stereo not drawn),-1.4,-0.3,-0.5,-8.8,nt
CN(C)CCN(C(=O)c1ccc(C(=O)c2ccccc2)cc1)c1nc2cc3c(cc2s1)OCCO3,24.1*,nt,nt,nt,-8.1
CCOC(=O)Nc1ccc2c(COC(=O)CN(C)S(=O)(=O)c3ccc(C)cc3)cc(=O)oc2c1,36.0*,nt,nt,nt,7.5
COc1ccc(C(C)=O)cc1CSc1nc2ccccc2c(=O)n1-c1cccc(C)c1,24.7*,2.0,-2.3,-8.9,4.7
O=C(NCCc1ccccc1)C1CCC(CNc2nc(=S)[nH]c3ccccc23)CC1 (stereo not drawn),23.6*,-18.7,1.5,8.5,5.8
CCC(=O)N1CCc2cc(S(=O)(=O)NCCC(=O)NCc3ccccc3Cl)ccc21,-10.2,nt,nt,nt,nt
COc1cc(/C=N\NC(=O)c2ccc(-c3ccccc3)cc2)ccc1OCC(N)=O,66.4*,nt,nt,nt,6.4
Cn1c(SCC(=O)Nc2nccs2)nnc1C1CC1,-2.7,nt,nt,nt,nt
CCN1CCN(c2nc3c(C)cccn3c(=O)c2/C=C(\C#N)C(=O)NCCCOC)CC1,-16.5,nt,nt,nt,nt
O=C(Cn1cnc2c(nnn2Cc2ccc(F)cc2)c1=O)Nc1ccc2c(c1)OCCO2,27.2*,nt,nt,nt,-0.2
O=S(=O)(Nc1ccccc1)c1ccc2c(c1)CCO2,-0.6,-14.3,nt,1.4,nt
COc1ccc(/C=C2\SC(=O)N(CCC(=O)Nc3ccccc3)C2=O)cc1OC,3.9,10.6,-1.1,-5.1,nt
CCOC(=O)N1CCN(CC(=O)Nc2ccc(F)cc2F)CC1,-3.6,-2.5,-1.8,-2.6,nt
Nc1cc2c3c(cccc3c1)C(=O)N(CCN1CCCC1)C2=O,56.7*,4.6,nt,5.1,-1.9
CC(=O)N1CCN(S(=O)(=O)c2cccc(C(=O)Nc3nc4ccccc4[nH]3)c2)CC1,-3.8,3.4,0.8,-1.3,nt
COc1ccc(Cl)cc1C(=O)NC(=S)Nc1cc(-c2nc3ccccc3[nH]2)ccc1C,36.2*,-30.3,nt,49.1,1.7
Cc1cnc(C(=O)OCC(=O)Nc2cccc(C)c2C)cn1,0.1,nt,nt,nt,nt
O=C(CSc1nnc(-c2ccncc2)n1Cc1ccco1)Nc1nc(-c2ccccc2)cs1,33.0*,13.0,-3.5,29.6,-2.1
O=C(Cn1c(=O)n(CC(=O)NCc2ccccc2)c2ccccc21)NCc1ccccc1,24.5*,5.1,-0.9,-5.0,-1.1
CCC(=O)c1cn(CC(=O)Nc2cccc(C)c2C)c2ccccc12,25.3*,nt,nt,nt,6.9
COc1cc(-c2ccc3oc(-c4ccsc4)cc(=O)c3c2)cc(OC)c1OC,44.3*,nt,nt,nt,-11.6
CCCN1CCN(C(=O)Cn2cnc3sc(C)c(S(=O)(=O)N4CCC(C)CC4)c3c2=O)CC1,-5.7,nt,nt,nt,nt
Cc1cc(C)c(C)c(C(=O)COC(=O)CNC(=O)CN2C(=O)c3ccccc3C2=O)c1C,43.2*,10.5,-9.6,26.9,?
Cc1cc2oc(C(=O)Nc3ccc(S(=O)(=O)Nc4nccs4)cc3)cc(=O)c2cc1Cl,37.3*,-53.0,-3.0,34.5,0.9
CCOc1ccc(CCNC(=O)CCS(=O)(=O)c2ccc(C)cc2)cc1OCC,-12.1,nt,nt,nt,nt
SMILES,dFosB act-1,NCF1 inh,HMGR II inh,14-3-3 Bad PPI,dFosB act-2
c1ccc2[nH]c(NN=C3CCCCCC3)nc2c1,-7.8,-31.1,-5.4,-11.2,nt
Cc1c(NS(=O)(=O)c2ccc(S(=O)(=O)c3ccccc3)s2)c(=O)n(-c2ccccc2)n1C,-1.7,7.9,nt,-0.2,nt
COc1ccc2sc(N(CCCN(C)C)C(=O)c3ccc(S(=O)(=O)N4CCc5ccccc5C4)cc3)nc2c1,32.6*,nt,nt,nt,0.7
COc1ccc(/C=C/C(=O)NC(=S)Nc2ccc(S(N)(=O)=O)cc2)cc1OC,46.6*,nt,nt,nt,1.6
O=C(Nc1nnc(Cc2ccc(F)cc2)s1)Nc1ccccc1F,27.1*,nt,nt,nt,7.0
CCOC(=O)c1cccc(NC(=O)c2cc3ccccc3o2)c1,-22.4,nt,nt,nt,nt
CCOc1ccc(/C=N/NC(=O)c2nnn(-c3nonc3N)c2-c2ccc(OCC)cc2)cc1,1.3,-3.4,0.2,7.5,nt
O=C(CSc1ncnc2c1oc1ccccc12)Nc1nc2ccccc2s1,33.3*,-27.2,-9.6,6.3,2.2
NS(=O)(=O)c1ccc(CCNC(=O)C2CCC(Cn3c(=S)[nH]c4ccccc4c3=O)CC2)cc1 (stereo not drawn),17.9*,-11.7,-1.7,9.1,3.3
O=C(CCCCC(=O)NN=Cc1ccc(Cl)cc1)NN=Cc1ccc(Cl)cc1,25.4*,nt,nt,nt,1.4
COc1cccc(Nc2nc(N)nc(-c3oc4ccccc4c3C)n2)c1,59.6*,-24.4,-1.4,2.8,0.4
CN=C1SC(CC(=O)Nc2ccc(F)cc2F)C(=O)N1/N=C(\C)c1cccc(OCC(=O)O)c1 (stereo not drawn),-10.6,0.0,nt,-4.8,nt
CC(O)(c1cccs1)C(C(=O)O)c1ccccc1 (stereo not drawn),-2.9,nt,nt,nt,nt
COc1cccc(C2=Nc3cccc4cccc(c34)N2)c1,8.0,-27.1,1.1,27.0,nt
Cc1c(NS(=O)(=O)c2ccc3c(c2)n(C)c(=O)n3C)c(=O)n(-c2ccccc2)n1C,-4.8,-15.2,1.2,11.4,nt
CCC(=O)NCc1cc(-c2nn(C)c(=O)c3ccccc23)ccc1C,-14.6,-1.8,-2.9,-1.8,nt
COc1ccc(C2CC(c3ccccc3)=NN2C(=O)COC(=O)c2cc(S(=O)(=O)N3CCOCC3)ccc2Cl)cc1 (stereo not drawn),30.5*,-5.8,0.0,-5.4,2.4
Cc1ccc(C)c(C(=O)COC(=O)c2n[nH]c3ccccc23)c1,-17.1,nt,nt,nt,nt
Cc1ccc(S(=O)(=O)NNC(=O)c2c(O)c3ccccc3[nH]c2=O)cc1,20.7*,-24.2,nt,-0.6,0.8
COC(=O)Nc1ccc(S(=O)(=O)NNC(=O)c2c(O)c3ccccc3[nH]c2=O)cc1,23.6*,nt,nt,nt,-1.3
CCOc1ccc(CCNC(=O)c2cccc(S(=O)(=O)N3CC(C)OC(C)C3)c2)cc1OCC (stereo not drawn),-11.3,nt,nt,nt,nt
CC(=O)c1cn(CC(=O)Nc2cccc(C)c2C)c2ccccc12,-7.1,-3.0,-4.7,-2.1,nt
COc1ccc(C(=O)Nc2nnc(SCC(=O)NC3CC3)s2)cc1,22.4*,nt,nt,nt,3.2
O=C(Nc1ccccc1Oc1ccsc1C(=O)O)c1ccccc1F,3.4,nt,nt,nt,nt
COc1ccc(-c2nnc(SCc3nc4ccccc4c(=O)[nH]3)o2)cc1,19.0*,-1.1,nt,45.3,-1.8
